# This is one part of a sample in which hits are shown more often than they occur.
# RBX1-CUL1 inh = inhibitors of human ROC1-CUL1 ubiquitin ligase activity; E3 ubiquitin-protein ligase RBX1 (Homo sapiens) + Cullin-1 (Homo sapiens), P62877+Q13616; in vitro K48 di-Ub FRET, acceptor:donor ratio, 45 min; inhibition, % at 10 µM; 140,000 tested, 0.6% active; in the data active means inhibition above about 25%
# Target sequence (P62877 whole entry, looked up): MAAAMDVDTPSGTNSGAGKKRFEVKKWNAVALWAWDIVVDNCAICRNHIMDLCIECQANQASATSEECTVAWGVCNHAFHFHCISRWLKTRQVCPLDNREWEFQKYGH
# Target sequence (Q13616 whole entry, looked up): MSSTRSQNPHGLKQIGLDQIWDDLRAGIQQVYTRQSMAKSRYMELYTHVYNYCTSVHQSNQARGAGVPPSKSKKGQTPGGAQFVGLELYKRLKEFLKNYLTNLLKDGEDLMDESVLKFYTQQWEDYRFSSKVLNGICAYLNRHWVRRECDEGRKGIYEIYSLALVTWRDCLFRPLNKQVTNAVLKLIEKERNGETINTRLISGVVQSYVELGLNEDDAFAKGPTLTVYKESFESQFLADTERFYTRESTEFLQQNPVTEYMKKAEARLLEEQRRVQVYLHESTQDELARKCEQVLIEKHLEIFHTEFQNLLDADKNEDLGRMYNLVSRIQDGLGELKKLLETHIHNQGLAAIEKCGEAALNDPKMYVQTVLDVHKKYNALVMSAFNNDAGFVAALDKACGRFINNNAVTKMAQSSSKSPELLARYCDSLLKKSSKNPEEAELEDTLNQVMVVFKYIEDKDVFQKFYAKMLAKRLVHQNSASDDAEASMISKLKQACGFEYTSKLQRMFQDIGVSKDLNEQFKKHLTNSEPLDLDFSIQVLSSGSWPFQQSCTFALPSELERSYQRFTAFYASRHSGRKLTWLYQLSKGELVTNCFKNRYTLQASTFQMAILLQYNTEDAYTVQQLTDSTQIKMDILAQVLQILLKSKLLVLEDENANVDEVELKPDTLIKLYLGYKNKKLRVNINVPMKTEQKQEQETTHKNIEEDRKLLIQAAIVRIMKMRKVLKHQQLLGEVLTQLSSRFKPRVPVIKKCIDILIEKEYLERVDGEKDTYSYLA
# * hit, by the source's call.
SMILES,RBX1-CUL1 inh
COc1cc(/C=C2\C(=O)NN(c3ccccc3)C2=O)cc(Br)c1OCCCOc1ccccc1,2.8
CN1CCN(C(=O)c2cc3c(s2)CCCC3)CC1,-5.1
CCOc1cc(/C=C2\C(=O)NN(c3cccc(Cl)c3)C2=O)c(Br)c(Br)c1O,62.2*
COC(=O)C(NC(=O)c1ccccc1F)(Nc1cc(C)cc(C)n1)C(F)(F)F (configuration not stated),-2.5
CN(C)c1cnn(CC(=O)NCc2nc(-c3ccccc3)cs2)c(=O)c1,-10.7
COc1ccc(C(=O)Nc2c(C)cccc2C)cc1OC,-0.5
Cc1cn2c3c(=O)n(Cc4ccccc4F)c(=O)n(C)c3nc2n1CCO,-2.0
CN(C)c1nc2nonc2nc1N1CCCC(c2nc3ccccc3[nH]2)C1 (configuration not stated),-5.6
Cc1ccc(N=Cc2cc3c(cc2O)OC(=N)C(C#N)C3c2cccc(F)c2)c(C)c1 (configuration not stated),2.8
CCc1ccccc1C1C(=O)c2ccccc2C1=O,7.7
CC(=C/C(=O)O)/C=C/c1ccc(Cl)o1,-0.5
Cc1cccc(C)c1NC(=O)Cn1c(C)c(C#N)c2ccccc21,-2.8
O=C1NC(=S)N=C1Cc1ccc(OCc2cccc(C(=O)O)c2)cc1,25.7*
CCOC(=O)c1ccc(N2C(=O)c3ccc(C(=O)Nc4ccc(O)cc4C(=O)O)cc3C2=O)cc1,69.2*
O=C1CC(=Nc2cccc3cc(S(=O)(=O)O)ccc23)c2ccccc2C1=O,79.8*
COc1cccc(N2CCN(Cc3nc(N)nc(Nc4ccc(C)c(C)c4)n3)CC2)c1,1.5
Cc1ccccc1Sc1ccc([N+](=O)[O-])cn1,0.8
CNC(=O)Cc1nc(C(=O)OC)cc(=O)s1,-2.8
CCN=C1SC(CC(=O)Nc2ccc(C)cc2Br)C(=O)N1CC (configuration not stated),2.8
CC(C)(C)CN1CCCC2(CCN(Cc3nc(-c4ccccc4)no3)C2)C1=O (configuration not stated),2.7
Cc1ccc(N=C2S/C(=C\c3ccc(O)cc3)C(=O)N2c2ccc(C)cc2)cc1,-8.6
COc1cc(C(=O)Nc2ncc(Cc3ccc(Cl)cc3Cl)s2)cc(OC)c1OC,0.0
CN1c2cccc3cccc(c23)N(C)C1c1cccs1,78.0*
CCCC1=NN2C(=N)/C(=C/c3ccc(-c4cccc(C(=O)O)c4)o3)C(=O)N=C2S1,10.7
CCOc1cc2c(cc1OCC)C(c1ccccc1OC)CC(=O)N2 (configuration not stated),9.8
SMILES,RBX1-CUL1 inh
CCOc1cccc(C(=O)N2CCN(c3cccc(C)c3C)CC2)c1,-2.7
Cc1ccc(N2C(=O)/C(=C/c3cc(C)n(-c4ccccc4)c3C)C(=O)N(c3ccccc3)C2=S)cc1C,0.5
O=C(CSc1nc2ccccc2c(=O)[nH]1)c1ccc(O)c(O)c1,103.2*
O=C1/C(=C\c2cccc(O)c2)SC(=S)N1c1ccccc1,4.1
CC(C)=CC(=O)/C=C(/C)c1cccs1,-5.4
CC1=NN(c2ccccc2)C(=O)/C1=C/c1ccccc1OCc1ccc(C(=O)O)cc1,51.4*
O=C1NC(=Nc2ccc(C(=O)O)cc2)S/C1=C/c1ccccc1OCc1ccccc1,94.5*
CCN=C1CC=CC=C(C(=O)/C=C/c2ccc(Cl)c(Cl)c2)C1=O,62.0*
COCCOc1ccc(C(=O)Oc2ccccc2)cc1,0.6
Cc1ccc(N=Nc2nc(-c3ccccc3)c(-c3ccccc3)[nH]2)c(C)c1,-2.2
O=C(c1ccccc1)c1cccnc1Cl,1.7
CC(C)n1cc(NC(=O)c2ccc(C3CCCN3)s2)nn1 (configuration not stated),1.3
CCOc1ccc(-c2cc(C(=O)N(C)Cc3c(C)nn(C)c3C)c3cc(Br)ccc3n2)cc1,5.3
CC[n+]1cc(Cl)nc(-c2ccccc2)c1-c1ccccc1,38.7*
Cc1c(C(=O)O)c2c(n1Cc1ccccc1)C(=O)c1ccc(Br)cc1-2,4.6
Brc1cc(-c2ccncn2)cs1,-3.3
Nc1nc(N)c2c(F)cccc2n1,13.1
CC(=O)N1CCN(c2c(Cl)cccc2NC(=O)C(C)(C)C)CC1,6.9
Cc1ccc(C)c(/C=C2\C(=O)ON=C2c2ccccc2)c1,-1.4
COc1cccc(CNC2CCCCCC2)c1OCC(O)CN1CCOCC1 (configuration not stated),-3.7
Cc1cccc(N2C(=O)/C(=C/c3cccn3-c3cccc(C(F)(F)F)c3)C(=O)NC2=S)c1,0.4
COc1cc(S(=O)(=O)n2c(C)nc3ccccc32)ccc1Br,6.4
COc1cccc(N2C(=O)/C(=C/c3ccc(C(=O)O)cc3)SC2=S)c1,2.7
O=c1oc2c(cc(NS(=O)(=O)c3ccc4ccccc4c3)c3ccccc32)s1,12.3
Cc1c(CC(=O)NCC(N)=O)c2c(n1CCc1ccccc1)CCCC2=O,9.2
SMILES,RBX1-CUL1 inh
C=CCOc1cccc(NC(=O)C2CC2)c1,15.7
Cc1ccc(CN2CC(c3ncc(-c4ccccc4F)[nH]3)CC2=O)cc1 (configuration not stated),-7.1
CC(/C=C1\SC(=S)N(CC(=O)O)C1=O)=C\c1ccccc1,-2.5
CCOC(=O)c1c(-c2ccc(Br)cc2)csc1NC(=O)c1ccc(C)o1,-12.1
CCC(CC)C(=O)N1CCN(S(=O)(=O)c2ccc(F)cc2)CC1,6.6
Cc1ccc(NC(=O)/C=C/c2ccc(Cl)cc2)c(Br)c1,-8.3
O=C(N/N=C/c1ccc(Cl)cc1Cl)c1ccc(O)c(O)c1,3.8
CNc1nc(C(C)(C)C)cs1,-9.9
O=C(OCc1ccc(Cl)cc1)c1c2c(nc3ccccc13)CCCC2,3.5
Cn1c(=O)c2c(=O)c(NC(=O)CC#N)c(N)[nH]c2n(C)c1=O,8.2
CN(CCC(=O)/C=C/c1cccc(F)c1)CCc1ccc2c(c1)OCO2,49.6*
O=C1NN(c2ccc(I)cc2)C(=O)/C1=C/c1ccc(Cl)cc1,59.3*
CCOC(=O)Cn1cc(/C=c2\sc3n(c2=O)C(c2ccc(SC)cc2)C(C(=O)OCC)=C(c2ccccc2)N=3)c2ccccc21 (configuration not stated),-11.1
CCOc1cc(/C=C2\SC(=Nc3cccc(Cl)c3C)NC2=O)cc(Br)c1OC,-0.7
O=C(NNC(=O)c1cc2cc(Br)ccc2oc1=O)c1ccc(O)cc1O,43.9*
O=[N+]([O-])c1ccc2nc(-c3ccc(Br)cc3)cn2c1,5.4
COC(=O)c1cc(NC(=O)Cc2cccs2)ccc1O,-5.9
COC(=O)c1cc(-c2ccc(/C=C3/SC(=O)NC3=O)o2)ccc1Cl,-3.7
Cc1ccc(/C=c2/sc3n(c2=O)C(c2ccc(C)cc2)C2=C(N=3)c3ccccc3CC2)cc1 (configuration not stated),3.2
C=CCCC(NS(=O)(=O)c1ccc(C)cc1)C(=O)OCC (configuration not stated),5.0
O=C(COc1ccc(Br)cc1/C=C1/C(=O)ON=C1c1ccccc1)Nc1ccccc1,42.7*
CC1(C)OC(=O)C(=Cc2ccc(Nc3cc(C(F)(F)F)cc(C(F)(F)F)c3)o2)C(=O)O1,87.9*
O=C(O)CCCC(=O)Nc1ccc(Br)c(Br)c1,-3.2
